PubChem BioAssay (EPA / NIEHS)
Records with an inconclusive call do not appear. Activity calls are given as the source filed them. Rule for the calls: active = hit-call score of the fitted dose curve at least 0.9, where 1 is the maximum; inconclusive = response in the unintended direction; inactive = score below 0.9.

molecular target: Peroxisome proliferator-activated receptor gamma (Homo sapiens) (UniProt P37231); test: OT_PPARg_PPARgSRC1_0480: Odyssey Thera (OT) 8-hour Protein-Complementation Assay for Peroxisome Proliferator-activated Receptor Gamma / SRC-1 Co-activator (AID 2283387);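 note: nuclear to cytoplasmic split Venus YFP fluorescence ratio reporting PPARg SRC-1 interaction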
Experimental: OT_PPARg_PPARgSRC1_0480 is a cell-based assay that uses HEK293T, a human kidney cell line, with measurements taken at 8 hours after chemical dosing in a 384-well plate.OT_PPARg_PPARgSRC1_0480 is one of one assay component(s) measured or calculated from the OT_PPARg_PPARgSRC1_0480 assay. It is designed to make measurements of protein fragment complementation, a form of binding reporter, as detected with fluorescence intensity signals by Protein-fragment Complementation technology.Data from the assay component OT_PPARg_PPARgSRC1_0480 was analyzed into 1 assay endpoint. This assay endpoint, OT_PPARg_PPARgSRC1_0480, was analyzed in the positive analysis fitting direction relative to DMSO as the negative control and baseline of activity. Using a type of binding reporter, measures of receptor for gain-of-signal activity can be used to understand the binding at the pathway-level as they relate to the gene PPARG. Furthermore, this assay endpoint can be referred to as a primary readout, because the performed assay has only produced 1 assay endpoint. To generalize the intended target to other relatable targets, this assay endpoint is annotated to the nuclear receptor intended target family, where the subfamily is non-steroidal.
The OT PPARg/SRC-1 assay assessed receptor-chemical interactions using a rapidly maturing, intensely fluorescent mutant of YFP known as Venus, rationally dissected into two separate fragments. The fragments were obtained as follows: first, fragments coding for YFP1 and YFP2 (corresponding to amino acid residues 1-158 and 159-239 of the full length YFP, respectively) were generated by oligonucleotide synthesis (Blue Heron Biotechnology), and then PCR mutagenesis was used to generate the mutant fragments IFP1 and IFP2. Fusion constructs were transfected into HEK293T cells with a (Gly4Ser)2 linker between the PPARg/SRC-1 and YFP fragment genes to facilitate complementation when interacting proteins bring fragments into close proximity. The construct is transiently transfected in HEK293T cells 48 hours prior to treatment with test compounds. Cells are seeded into optical quality 384-well poly-D-lysine coated plates in MEM alpha medium (Invitrogen) supplemented with 10 percent FBS (Gemini Bio-Products) 1 percent penicillin and 1 percent streptomycin, and grown in 37C incubator equilibrated to 5 percent CO2. Cells are allowed to adhere for 24 hours prior to treatment with compounds of interest or controls for 8 hours. Cells are fixed in 4 percent formaldehyde and stained with Draq5 (BioStatus) to identify cells and subcellular compartment boundaries prior to signal detection. 8 Images per well were acquired on an Evotec Opera at 2 wavelengths (488 and 635nm), and the ratio of fluorescence in the nucleus relative to fluorescence in the cytoplasm (N/C Ratio) in the 488nm channel was calculated for a minimum of 350 cells per image.

Peroxisome proliferator-activated receptor gamma (Homo sapiens), sequence (P37231 whole entry, looked up, the tested form may be a part): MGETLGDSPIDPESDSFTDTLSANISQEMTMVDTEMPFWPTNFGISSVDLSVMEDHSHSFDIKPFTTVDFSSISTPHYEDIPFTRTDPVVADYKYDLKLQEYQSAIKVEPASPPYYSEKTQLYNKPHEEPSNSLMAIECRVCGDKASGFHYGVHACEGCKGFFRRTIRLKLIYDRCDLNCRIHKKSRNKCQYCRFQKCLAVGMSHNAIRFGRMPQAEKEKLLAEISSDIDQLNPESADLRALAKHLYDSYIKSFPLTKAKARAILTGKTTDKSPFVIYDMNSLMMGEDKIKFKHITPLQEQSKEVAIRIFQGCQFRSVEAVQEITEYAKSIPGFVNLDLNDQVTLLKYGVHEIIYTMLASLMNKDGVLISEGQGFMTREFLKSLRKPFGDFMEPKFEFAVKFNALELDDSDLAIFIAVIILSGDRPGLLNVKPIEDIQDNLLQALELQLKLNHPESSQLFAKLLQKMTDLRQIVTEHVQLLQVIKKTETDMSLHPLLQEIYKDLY

Structure (SMILES)	outcome	AC50
O=[N+]([O-])c1ccc(O)cc1	inactive	–
NC(=O)N1C(=O)C(C(=O)c2cc(Cl)cs2)c2cc(F)c(Cl)cc21 (stereo not given)	inactive	–
CC(C)CCCCCCOC(=O)CCCCC(=O)OCCCCCCC(C)C	inactive	–
N#C[C@@H]1CC(F)(F)CN1C(=O)CNC1CC2CCC(C1)N2c1ncccn1 (stereo not given in full)	inactive	–
CCN(CC)CCNc1ccc(CNC=O)c2sc3ccc(OC)cc3c(=O)c12	inactive	–
CC(C)(C)c1ccc(O)c(C(C)(C)C)c1	inactive	–
C[C@@H]1C[C@H]2[C@@H]3CCC4=CC(=O)C=C[C@]4(C)[C@@]3(F)[C@@H](O)C[C@]2(C)[C@@]1(O)C(=O)COP(=O)(O)O	inactive	–
CCCCCCCC(=O)O	inactive	–
CC(O)CO (stereo not given)	inactive	–
OC1CCCCC1	inactive	–
CC(=O)NC1(c2cccc(F)c2)CCN(CC[C@@]2(c3ccc(Cl)c(Cl)c3)CN(c3ccccc3)C(=O)CO2)CC1	inactive	–
CCc1nn(C2CCCCC2)c2cc(C3(C#N)CCC(C(=O)O)CC3)ccc12 (stereo not given)	inactive	–
COc1ccc([N+](=O)[O-])cc1N	inactive	–
CCCCC(CC)COC(=O)CCCCC(=O)OCC(CC)CCCC (stereo not given)	inactive	–
Oc1cccc(O)c1	inactive	–
COCC(C)OCC(C)O (stereo not given)	inactive	–
Cc1cc(CCN2CCN(c3nsc4ccccc34)CC2)cc2c1NC(=O)CC2(C)C	inactive	–
CCCCCCCCOC(=O)CCCCCCCCC(=O)OCCCCCCCC	inactive	–
O=C(O)c1ccccc1C(c1ccc(O)cc1)c1ccc(O)cc1	inactive	–
O=c1c(-c2ccc(O)cc2)coc2cc(O)ccc12	inactive	–

Structure (SMILES)	outcome	AC50
CCOC(=O)CC(O)(CC(=O)OCC)C(=O)OCC	inactive	–
CCCCCCCCCCCCCC[N+](C)(C)C	inactive	–
CCCCCCCCCCCCN1CCCC1=O	inactive	–
CC1=C(/C=C/C(C)=C/C=C/C(C)=C/C(=O)O)C(C)(C)CCC1	inactive	–
ClC1=C(Cl)C(Cl)(Cl)C(Cl)=C1Cl	inactive	–
CCCOC(=O)c1ccc(O)cc1	inactive	–
O=C1OC2(c3ccccc31)c1cc(Br)c(O)c(Br)c1Oc1c2cc(Br)c(O)c1Br	–	74 µM (active)
CC(C)(C)c1cccc(C(C)(C)C)c1O	inactive	–
CC#C[C@]1(O)CC[C@H]2[C@@H]3CCC4=CC(=O)CCC4=C3[C@@H](c3ccc(N(C)C)cc3)C[C@@]21C	inactive	–
C#C[C@]1(O)CC[C@H]2[C@@H]3CCC4=CC(=O)CC[C@@H]4[C@H]3CC[C@@]21C	inactive	–
c1ccc2c(c1)Cc1ccccc1-2	inactive	–
OC1CCC(C2CCCCC2)CC1 (stereo not given)	inactive	–
NC(=O)N(O)[C@@H]1C=C[C@H](Oc2cccc(Oc3ccc(F)cc3)c2)C1	inactive	–
CCCCCCCCCCCCc1ccccc1S(=O)(=O)O	inactive	–
Cc1cc(C)c(O)c(C)c1	inactive	–
CC[C@H](C)[C@@H](C(=O)O)n1sc2ccccc2c1=O	inactive	–
CN1CCN(c2ccccc2/C=C2\SCCN(c3ccc(Cl)c(Cl)c3)C2=O)CC1	inactive	–
CCCCOCCO	inactive	–
Nc1cccc2c(N)cccc12	inactive	–
O=C(OCCOCCOC(=O)c1ccccc1)c1ccccc1	inactive	–
